Screening results from PubChem BioAssay.
FLuc modulator: inhibits or activates purified firefly luciferase, miR-21 counter-screen | purified FLuc, Km substrates, luminescence inhibition | Potency, µM (titrated, usually from 57.5 µM), for the others: at the top dose activity change, negative = inhibition, usual class: inhibitors | 360,000 compounds, 6.9% hits | AID 588342;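 note: plate controls were vehicle for no effect and reference inhibitor for full effect; nearly all actives have a fitted effect of over 55% in size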
Target sequence (P08659 whole entry, looked up): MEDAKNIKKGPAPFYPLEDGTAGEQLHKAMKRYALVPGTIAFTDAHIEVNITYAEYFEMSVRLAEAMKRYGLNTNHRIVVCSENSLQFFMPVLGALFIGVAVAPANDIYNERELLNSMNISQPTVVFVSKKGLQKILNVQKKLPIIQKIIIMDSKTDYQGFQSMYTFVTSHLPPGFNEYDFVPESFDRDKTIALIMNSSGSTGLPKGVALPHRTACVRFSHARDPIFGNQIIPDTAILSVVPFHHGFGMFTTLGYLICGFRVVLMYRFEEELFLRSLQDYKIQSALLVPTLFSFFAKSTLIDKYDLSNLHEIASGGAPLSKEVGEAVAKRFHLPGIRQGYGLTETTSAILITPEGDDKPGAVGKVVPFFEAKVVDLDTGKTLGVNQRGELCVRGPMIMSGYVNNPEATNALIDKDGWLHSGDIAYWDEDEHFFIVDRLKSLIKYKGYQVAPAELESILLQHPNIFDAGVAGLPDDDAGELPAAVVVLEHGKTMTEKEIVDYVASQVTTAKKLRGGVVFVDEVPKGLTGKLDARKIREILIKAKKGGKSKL
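Biochemical qHTS of compounds, final roughly 60 µM downward over six points, against 10 nM purified firefly luciferase using Km concentrations of substrates (10 uM D-luciferin, 10 uM ATP) in Tris acetate pH 7.5 buffer; luminescence output.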
ELG1 genotoxic: genotoxicity induction in ELG1-luciferase HEK293T cells; HEK293T ELG1-luciferase reporter, luminescence, 16 h; Potency, µM (titrated, usually from 46 µM), for the others: at the top dose activity change, positive = activation, usual class: activators; 330,000 compounds, 1.3% hits; AID 504466; note: % of control where 0% means no effect; nearly all actives have a fitted effect of over 60% in size
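Cells (2,000/well) expressing the ELG1-luciferase fusion are dosed by pin tool and kept 16 hr at 37 °C, 5% CO2. Signal comes from ONE-Glo luciferase reagent after 30 min at room temperature.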
ELG1 repair inh: inhibitors of ELG1-dependent DNA repair in HEK293T cells. Potency, µM (highest dose often 46.1 µM), without a hit: top-dose activity change, negative = inhibition, usual class: inhibitors. 330,000 compounds, 2.3% hits. AID 504467. HEK293T ELG1-luciferase reporter, luminescence, 16 h; DNA damage induced by 5-fluorouridine; note: % is set by controls: 0 for no effect and ±100 for the full control effect; nearly all actives have a fitted effect of over 55% in size
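5-Fluorouridine DNA damage + compound/DMSO, 2,000 cells/well, 16 h, 37 °C/5% CO2. ONE-Glo, 30 min RT, luminescence. Readout = decrease in reporter signal.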
Rab9 prom act: activators of Rab9 promoter; Huh7 Rab9 promoter-luciferase reporter, luminescence, 24 h; Potency, µM (doses to about 9.22 µM), for the others: at the highest dose activation, negative = inhibition, hits mostly activators; 320,000 compounds, 2.8% hits; AID 485297; note: % of control where 0% means no effect; nearly all actives have a fitted effect of over 60% in size
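Luciferase signal after 10 min detection reagent at ambient indicates Rab9 promoter upregulation; stably transfected Huh7 cells were treated 24 h with compound in DMSO at 37 °C, 5% CO2.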
NPC1 promoter act: NPC1 promoter activation; Huh7 NPC1 promoter luciferase reporter, 24 h; Potency, µM (series often up to 9.22 µM), for the others: at the highest dose activation, hits mostly activators; 320,000 compounds, 2.4% hits; AID 485313; note: % of control where 0% means no effect; nearly all actives have a fitted effect of over 60% in size
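Compounds in DMSO were transferred onto Huh7 NPC1-luciferase reporter cells pre-incubated 2 h; after 24 h at 37 °C, Amplite reagent was dispensed and luminescence recorded 10 min later.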
SMN2 splice enh: SMN2 splice variant enhancement | HEK293 SMN2-luciferase splicing reporter, luminescence, 30-36 h | Potency, µM (top dose mostly 46.1 µM), for inactives: at the highest dose activity change, positive = activation, usual class: activators | 210,000 compounds, 2.8% hits; note: % of control where 0% means no effect; nearly all actives have a fitted effect of over 55% in size
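qHTS luciferase splicing reporter: luminescence rises when SMN2 exon 7 is included in transfected HEK293 cells. Compound exposure lasted 30-36 h at 37C, with 4.5 mM final sodium butyrate as control, followed by a ONE-Glo read.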
* hit, by the source's call; [ ] = another dose, or the depositor's remark. Compounds with a hit are over-represented: about 9.4% of the library has one in this group of screens. Calls come from the whole dose curve; as a rule, active = well fitted curve in the direction sought with a large enough effect; inconclusive = small, poorly fitted or top-dose-only effect, or another doubt; inactive = no such curve, though single readings can be large; an effect the other way counts as inactive or inconclusive. Potency is the fitted concentration of half-maximal effect.

`CSc1nc(C)cc(Nc2c(C)cc(C)cc2C)n1` gave FLuc modulator 0.1%.
For Cc1ccc(-n2c(-c3ccc(Cl)cc3)c[n+]3c2CCC3)cc1 the results were FLuc modulator -0.7%, ELG1 genotoxic -12.4%, ELG1 repair inh 2.91µM*, Rab9 prom act -33.7% and NPC1 promoter act -19.9%.
Screening COc1ccccc1-c1cc(C(=O)NC2CCCC2)no1 returned FLuc modulator 19µM*, ELG1 genotoxic inconclusive, ELG1 repair inh inconclusive, Rab9 prom act inconclusive and NPC1 promoter act inconclusive.
CCc1nc(SCC(=O)N2CCN(C(=O)c3ccco3)CC2)c2c3c(sc2n1)CCCC3 was read as FLuc modulator 16.9µM*, ELG1 genotoxic -24.7%, ELG1 repair inh inconclusive, Rab9 prom act 3.3%, NPC1 promoter act 3.2% and SMN2 splice enh -28.6%.
CC(=O)Oc1ccc(-c2csc(Nc3cccc(C)n3)n2)cc1 was read as FLuc modulator 3.38µM*, ELG1 genotoxic 13µM*, ELG1 repair inh inconclusive, Rab9 prom act inconclusive and NPC1 promoter act 2.24µM*.
O=C(c1cc(COc2ccc(F)cc2F)on1)N1CCN(C(=O)c2ccco2)CC1 was read as FLuc modulator -11.7%, ELG1 genotoxic -8.2%, ELG1 repair inh -9.9%, Rab9 prom act -3.3% and NPC1 promoter act 0.5%.
`Cc1cccc(C)c1NC(=O)CCS(=O)(=O)c1ccc2c(c1)CC(C)N2C(=O)C1CC1` (stereo unspecified) gave FLuc modulator -10.3%.
Screening COC(=O)Nc1c(-c2ccccc2)nc2ccc(Cl)cn12 returned FLuc modulator -17.1%, ELG1 genotoxic 0.0%, ELG1 repair inh 7.1%, Rab9 prom act 0.3% and NPC1 promoter act -0.5%.
Screening CCCOc1ccc(CNC(=O)Cn2ncn3c(cc4sc(CC)cc43)c2=O)cc1 returned FLuc modulator -2.1% and SMN2 splice enh -8.0%.
CCCCn1c(=O)c2oc3ccccc3c2n(Cc2ccc(C)cc2)c1=O was read as FLuc modulator 3.2%.
`Cc1ccc(NC(=O)c2cnn(-c3ccccc3)c2C)cc1C` gave FLuc modulator 0.338µM*, ELG1 genotoxic inconclusive, ELG1 repair inh inconclusive, Rab9 prom act 0.631µM* and NPC1 promoter act 0.398µM*.
Cc1ccc(C)c(NC(=O)c2cc(-c3ccccc3O)n[nH]2)c1 was read as FLuc modulator inconclusive, ELG1 genotoxic 10.8%, ELG1 repair inh inconclusive, Rab9 prom act inconclusive and NPC1 promoter act inconclusive.
CCOC(=O)c1c(N)n(-c2ccccc2CC)c2nc3ccccc3nc12 was read as FLuc modulator 4.3%.
`COc1ccccc1OCC(=O)Nc1cc(S(=O)(=O)N2CCOCC2)ccc1N1CCCCC1` gave ELG1 genotoxic -6.9% and ELG1 repair inh 25.9µM*.
COc1ccc(CCNC(=O)c2ccccc2NC(=O)c2ccco2)cc1OC was read as FLuc modulator -11.8%, ELG1 genotoxic -8.5%, ELG1 repair inh 18.4µM*, Rab9 prom act 4.5%, NPC1 promoter act 2.0% and SMN2 splice enh -14.4%.
For CCOC(=O)c1c(Nc2ccc(O)cc2)nnc(-c2ccccc2)c1-c1ccccc1 the results were FLuc modulator -3.3% and SMN2 splice enh 0.0%.
Screening CCn1c(-c2cc(-c3cc(OC)ccc3OC)nc3ccccc23)n[nH]c1=S returned FLuc modulator -1.1%, ELG1 genotoxic -3.8%, ELG1 repair inh 6.51µM*, Rab9 prom act -6.2%, NPC1 promoter act -1.4% and SMN2 splice enh -6.6%.
For COc1ccccc1N1CCN(C(=O)Cn2c(=O)nc(-c3ccccc3)c3ccccc32)CC1 the results were FLuc modulator 1.7%.
For CCn1c(=O)cc(SCC(=O)NCc2ccc(F)cc2Cl)c2ccccc21 the results were FLuc modulator -19.2% and SMN2 splice enh 1.7%.
`O=C(Nc1ccc(N2CCN(C(=O)c3ccco3)CC2)cc1)c1ccccc1` gave FLuc modulator -12.8%, ELG1 genotoxic 0.1%, ELG1 repair inh inconclusive, Rab9 prom act -3.1%, NPC1 promoter act -1.9% and SMN2 splice enh -4.6%.
Screening C[C@H](NC(=O)/C(C#N)=C/c1ccc(O)c(O)c1)c1ccccc1 returned Rab9 prom act -29.0%[46.1 µM], NPC1 promoter act -11.1%[46.1 µM] and SMN2 splice enh 14.7%.
O=C(Nc1nc2ccc(S(=O)(=O)N3CCCC3)cc2s1)c1ccccn1 was read as FLuc modulator inconclusive, ELG1 genotoxic -7.5%, ELG1 repair inh 20.6µM*, Rab9 prom act inconclusive, NPC1 promoter act 26.3% and SMN2 splice enh -22.0%.
`Cc1cc(C)c(NC(=O)Cn2ccn(-c3cccc(Cl)c3)c(=O)c2=O)c(C)c1` gave FLuc modulator -17.7%.
`COc1ccc(OC)c(/C=C2/Sc3ccccc3C2=O)c1` gave FLuc modulator 9.53µM*, ELG1 genotoxic 15.1%, ELG1 repair inh 25.2%, Rab9 prom act 1.1% and NPC1 promoter act 0.9%.
Screening COc1ccc(NC(=O)c2cnn(-c3ccccc3)c2C)cc1 returned FLuc modulator 3.79µM*, ELG1 genotoxic inconclusive, ELG1 repair inh inconclusive, Rab9 prom act 0.398µM* and NPC1 promoter act 2.51µM*.
Screening Clc1ccc2ccc3cccnc3c2n1 returned FLuc modulator -2.7%, ELG1 genotoxic -1.5%, ELG1 repair inh 7.0%, Rab9 prom act -8.9%[1.84 µM] and NPC1 promoter act 1.5%.
`O=C(/C=C/c1cccc(F)c1)Nc1ccc(S(=O)(=O)N2CCOCC2)cc1` gave ELG1 genotoxic -1.4% and ELG1 repair inh inconclusive.
O=C(Nc1cccc(S(=O)(=O)NCc2ccco2)c1)c1cc(-c2ccc(F)cc2)nc2ccccc12 was read as FLuc modulator inconclusive, ELG1 genotoxic -7.2%, ELG1 repair inh 14.6µM*, Rab9 prom act 1.2%, NPC1 promoter act -0.8% and SMN2 splice enh -50.0%.
Screening Cc1ccc2oc(Nc3nc(-c4ccccc4)cc(=O)[nH]3)nc2c1 returned FLuc modulator inconclusive, ELG1 genotoxic 20.6µM*, ELG1 repair inh inconclusive, Rab9 prom act inconclusive, NPC1 promoter act 20.4% and SMN2 splice enh -14.8%.
COc1cccc2cc(-c3nc(-c4cccs4)cs3)c(=O)oc12 was read as FLuc modulator 5.36µM*, ELG1 genotoxic inconclusive, ELG1 repair inh inconclusive, Rab9 prom act 3.55µM*, NPC1 promoter act 3.55µM* and SMN2 splice enh 14.1µM*.
Screening Cc1nc(N)sc1-c1csc(Nc2cccc(C(=O)O)c2)n1 returned FLuc modulator 7.57µM*, ELG1 genotoxic -7.0%, ELG1 repair inh 3.1%, Rab9 prom act 15.4% and NPC1 promoter act 16.9%.
